Data on 65 compounds can be found in the antibiotic and cytotoxicity screens of Wong et al. (2023).

About 3,300 (8.5%) of roughly 39,000 compounds were called active. The sample as a whole holds a higher share of actives than the screen did.

The test system of this assay is HepG2. In words: cytotoxicity call (relative viability < 0.9). To be noted: 10 µM.
With `COc1ccc(NC(=O)N(C)C[C@@H]2Oc3ccc(NC(=O)Nc4ccc(C(F)(F)F)cc4)cc3C(=O)N([C@@H](C)CO)C[C@@H]2C)cc1`, the cytotoxicity call is “inactive”.
Turning to `Cc1ccc(S(=O)(=O)N2C[C@H](O)COC[C@@H]3O[C@H](CC(=O)NCc4ccc(Cl)c(Cl)c4)CC[C@H]32)cc1`, the cytotoxicity call is “active”.
Next, `OC[C@H]1CC[C@@H]2O[C@H](CCc3ccc(C#Cc4ccccc4)cc3)[C@@H](n3cc(-c4ccccc4)nn3)C[C@@H]2O1`: “active”; `COc1ccc(S(=O)(=O)N(C)C[C@H]2Oc3ccc(NC(=O)C4CC4)cc3C(=O)N([C@@H](C)CO)C[C@@H]2C)cc1`: “active”.
For `CCCCC(=O)OC1CCC2C3CCc4cc(O)ccc4C3CCC12C` (stereo not given), the cytotoxicity call was “inactive”.
For the compound `C[C@H](CO)N1C[C@H](C)[C@H](CN(C)C(=O)NC2CCCCC2)OCCCC[C@H](C)Oc2ccc(NC(=O)Cc3ccccc3)cc2C1=O`, the cytotoxicity call was “inactive”.
`C[C@@H]1CCCCO[C@@H](CN(C)C(=O)C2CCCCC2)[C@H](C)CN([C@H](C)CO)C(=O)c2cc(NC(=O)c3ccncc3)ccc2O1`: the cytotoxicity call was “inactive”.
Turning to `CO[C@H]1CN(C)C(=O)c2cc(NC(=O)Nc3ccccc3F)ccc2OC[C@@H](C)N(Cc2ccccc2C(=O)O)C[C@H]1C`, the cytotoxicity call was “inactive”.
In the case of `C[C@H]1CN([C@@H](C)CO)C(=O)c2cccc(NS(=O)(=O)c3ccccc3)c2O[C@@H]1CN(C)Cc1ccc(-c2ccccc2)cc1`, the cytotoxicity call is “inactive”.
On to `Cc1ccc(S(=O)(=O)N2C[C@H](O)COC[C@@H]3O[C@@H](CC(=O)N[C@@H]4CCN(Cc5ccccc5)C4)CC[C@H]32)cc1`, for which the cytotoxicity call was “inactive”.
Turning to `Cc1noc(C)c1S(=O)(=O)Nc1ccc2c(c1)C(=O)N([C@H](C)CO)C[C@@H](C)[C@H](CN(C)Cc1ccccc1)OCCCC[C@H](C)O2`, the cytotoxicity call was “inactive”.
Turning to `COc1cccc(-c2ccc3c(c2)O[C@H](CN(C)C(=O)C2CCOCC2)[C@@H](C)CN([C@H](C)CO)S3(=O)=O)c1`, the cytotoxicity call is “inactive”.
Regarding `C[C@H]1CN([C@@H](C)CO)C(=O)Cc2cc(NC(=O)Nc3ccccc3)ccc2O[C@H]1CN(C)Cc1ccc(C(F)(F)F)cc1`, the cytotoxicity call was “active”.
The same measure for `C[C@@H]1CN([C@@H](C)CO)C(=O)c2c(c3ccccc3n2C)-c2ccccc2CO[C@@H]1CN(C)S(=O)(=O)c1ccc(C(F)(F)F)cc1`: “inactive”; for `CCCN(C)C[C@@H]1OCCCC[C@@H](C)Oc2ccc(NC(=O)C3CCCCC3)cc2C(=O)N([C@@H](C)CO)C[C@@H]1C`: “inactive”; for `COc1ccc(S(=O)(=O)N(C)C[C@H]2Oc3cc(-c4ccccc4OC)ccc3S(=O)(=O)N([C@H](C)CO)C[C@H]2C)cc1`: “active”.
`NNC(=S)Nc1cccc(F)c1`: the cytotoxicity call was “inactive”.
Consider `COc1ccc(NC(=O)N(C)C[C@H]2Oc3ccc(NC(=O)CCCCCC(=O)Nc4ccccc4N)cc3CC(=O)N([C@@H](C)CO)C[C@@H]2C)cc1`, for which the cytotoxicity call is “inactive”.
Next, `COc1ccc(CN(C)C[C@H]2OCCCC[C@@H](C)Oc3ccc(NC(=O)c4ccccc4)cc3C(=O)N([C@@H](C)CO)C[C@H]2C)cc1`: “inactive”.
`O=[N+]([O-])c1ccc(Oc2ccc(-c3ccccc3)cc2)cc1`: the cytotoxicity call is “active”.
Next, `COc1ccc(S(=O)(=O)Nc2ccc3c(c2)C(=O)N([C@H](C)CO)C[C@H](C)[C@H](CN(C)S(=O)(=O)c2cccs2)O3)cc1`: “inactive”.
On to `O=C(C[C@H]1C[C@@H]2c3cc(NC(=O)c4ccc5c(c4)OCO5)ccc3O[C@@H]2[C@@H](CO)O1)NCC(F)(F)F`, for which the cytotoxicity call was “inactive”.
`Cn1cnc(S(=O)(=O)N2CC[C@H](O)[C@@H]2Cc2cnn(C)c2)c1`: the cytotoxicity call was “inactive”.
Next, `Cc1noc(C)c1S(=O)(=O)N(C)C[C@@H]1OCc2cnnn2CCCC(=O)N([C@@H](C)CO)C[C@H]1C`: “inactive”; `CC(C)[Si](C#C[Si](C(C)C)(C(C)C)C(C)C)(O[C@H](C)c1cn(Cc2cccc(Cl)c2)nn1)C(C)C`: “inactive”; `CC1CCC2(OC1)OC1CC3C4CC=C5CC(O)CCC5(C)C4CCC3(C)C1C2C` (stereo not given): “inactive”.
As for `C[C@H]1CN([C@@H](C)CO)C(=O)c2cccc(NC(=O)c3ccncc3)c2O[C@H]1CN(C)Cc1ccc(C(=O)O)cc1`, the cytotoxicity call was “inactive”.
Next, `C[C@@H]1CN([C@H](C)CO)C(=O)Cc2cc(NS(=O)(=O)c3ccccc3)ccc2O[C@@H]1CN(C)Cc1ccc(Oc2ccccc2)cc1`: “active”; `NNC(=O)[C@@H](N)Cc1ccccc1`: “inactive”.
The same measure for `C[C@@H]1O[C@@H](OC[C@H]2O[C@@H](Oc3cc(O)c4c(c3)O[C@@H](c3ccc(O)cc3)CC4=O)[C@H](O)[C@@H](O)[C@@H]2O)[C@H](O)[C@H](O)[C@H]1O`: “inactive”; for `Cc1ccc(S(=O)(=O)Nc2ccc3c(c2)CC(=O)N([C@@H](C)CO)C[C@H](C)[C@H](CN(C)Cc2ccc(Cl)c(Cl)c2)O3)cc1`: “active”; for `COc1ccc(C(C)(C)N)cc1OC`: “inactive”.
`O=C(O)CNC(=O)c1cc2ccccc2[nH]1`: the cytotoxicity call is “inactive”.
The same measure for `C[C@H](CO)N1C[C@H](C)[C@H](CN(C)C(=O)Nc2cccc3ccccc23)Oc2ncc(-c3ccc(F)cc3)cc2C1=O`: “inactive”.
Next, `C[C@H]1CN([C@@H](C)CO)C(=O)c2cccc(NS(=O)(=O)c3ccc(F)cc3)c2O[C@@H]1CN(C)Cc1ccc(-c2ccccc2)cc1`: “inactive”; `CCCCC(=O)C1CCC(c2ccc(Cl)cc2)CC1` (stereo not given): “inactive”; `C[C@H](CO)N1C[C@H](C)[C@@H](CN(C)Cc2ccc(C(F)(F)F)cc2)Oc2ccc(NC(=O)Cc3ccccc3)cc2C1=O`: “inactive”.
Consider `C[C@H]1CN([C@@H](C)CO)C(=O)Cc2cc(NC(=O)Nc3ccc(C(F)(F)F)cc3)ccc2O[C@H]1CN(C)Cc1ccc(C(=O)O)cc1`, for which the cytotoxicity call was “inactive”.
Turning to `C[C@H](CO)N1C[C@H](C)[C@H](CN(C)Cc2ccc(-c3ccccc3)cc2)Oc2c(NC(=O)Nc3ccc4c(c3)OCO4)cccc2C1=O`, the cytotoxicity call is “inactive”.
For the compound `COc1ccc(C#Cc2ccc3c(c2)[C@]2(C(=O)N3)[C@H](c3ccc(O)cc3)N3[C@H](c4ccccc4)[C@H](c4ccccc4)OC(=O)[C@H]3[C@@H]2C(=O)N2CCN(c3ncccn3)CC2)cc1`, the cytotoxicity call was “inactive”.
Turning to `C[C@H](CO)N1C[C@H](C)[C@H](CN(C)C(=O)[C@H](C)c2ccccc2)OCc2ccccc2-c2c(n(C)c3ccccc23)C1=O`, the cytotoxicity call was “active”.
For `O=C(C[C@@H]1CC[C@H]2[C@@H](COC[C@H](O)CN2Cc2ccccc2F)O1)N[C@@H]1CCN(Cc2ccccc2)C1`, the cytotoxicity call was “inactive”.
The same measure for `O=C(Nc1cccc2ccccc12)c1ccc(C(F)(F)F)cc1`: “inactive”; for `COc1ccc(NC(=O)Nc2ccc3c(c2)C(=O)N([C@H](C)CO)C[C@H](C)[C@H](CN(C)Cc2ccc4c(c2)OCO4)OCCCC[C@@H](C)O3)cc1`: “inactive”.
As for `Cc1noc(C)c1NC(=O)Nc1ccc2c(c1)C(=O)N([C@@H](C)CO)C[C@@H](C)[C@H](CN(C)S(=O)(=O)c1ccccc1)OCCCC[C@@H](C)O2`, the cytotoxicity call was “inactive”.
In the case of `C[C@@H]1CN([C@@H](C)CO)C(=O)Cc2cc(NS(=O)(=O)c3cn(C)cn3)ccc2O[C@H]1CN(C)Cc1ccc2c(c1)OCO2`, the cytotoxicity call is “inactive”.
The same measure for `C[C@@H]1CCCCO[C@H](CN(C)C(=O)C2CCCCC2)[C@@H](C)CN([C@@H](C)CO)C(=O)c2cc(NC(=O)Cc3ccccc3)ccc2O1`: “inactive”; for `Cc1cc(OCCCS(C)(=O)=O)cc(C)c1-c1cccc(COc2ccc3c(c2)OC[C@H]3CC(=O)O)c1`: “active”.
In the case of `C[C@@H]1CCCCO[C@@H](CN(C)Cc2ccncc2)[C@H](C)CN([C@@H](C)CO)C(=O)c2cc(NC(=O)CCCCCC(=O)Nc3ccccc3N)ccc2O1`, the cytotoxicity call was “inactive”.
With `C[C@H]1CN([C@@H](C)CO)S(=O)(=O)c2ccc(C#Cc3ccc(F)cc3)cc2O[C@@H]1CN(C)S(=O)(=O)c1ccc(F)cc1`, the cytotoxicity call is “inactive”.
For the compound `Cc1noc(C)c1S(=O)(=O)Nc1ccc2c(c1)C(=O)N([C@H](C)CO)C[C@H](C)[C@@H](CN(C)S(=O)(=O)c1cn(C)cn1)OCCCC[C@H](C)O2`, the cytotoxicity call is “inactive”.
With `Cc1noc(C)c1NC(=O)Nc1ccc2c(c1)C(=O)N([C@@H](C)CO)C[C@H](C)[C@H](CN(C)C(=O)Nc1ccc3c(c1)OCO3)OCCCC[C@H](C)O2`, the cytotoxicity call is “inactive”.
Take `O=C1N[C@H](Cc2c[nH]c3ccccc23)COC(=O)[C@@H](Cc2ccc(F)cc2)CC=CC[C@@H]1CC(=O)N(CCO)Cc1ccccc1`: the cytotoxicity call was “inactive”.
Consider `COC(=O)C1C(O)CCC2CN3CCc4c([nH]c5ccccc45)C3CC21.Cl` (stereo not given), for which the cytotoxicity call is “inactive”.
As for `Cc1ccc(-c2cc(C(F)(F)F)nn2-c2ccc(S(N)(=O)=O)cc2)cc1`, the cytotoxicity call is “active”.
For the compound `C[C@H]1CN([C@@H](C)CO)C(=O)c2cccc(NS(=O)(=O)c3cn(C)cn3)c2O[C@@H]1CN(C)CC1CC1`, the cytotoxicity call was “inactive”.
The same measure for `C[C@@H]1CN([C@@H](C)CO)C(=O)c2cc(NC(=O)CCCN(C)C)ccc2O[C@H]1CN(C)C(=O)Nc1ccc(F)cc1`: “inactive”; for `CC(C)NC(=O)Nc1ccc2c(c1)CC(=O)N([C@@H](C)CO)C[C@@H](C)[C@H](CN(C)S(=O)(=O)c1ccc(F)cc1)O2`: “inactive”.
As for `S=c1cc(-c2ccccc2)oc(-c2ccccc2)c1`, the cytotoxicity call is “active”.
As for `C[C@@H]1CN([C@@H](C)CO)C(=O)c2cc(NC(=O)Nc3ccc4c(c3)OCO4)ccc2O[C@@H](C)CCCCO[C@H]1CN(C)Cc1ccc(C(F)(F)F)cc1`, the cytotoxicity call is “inactive”.
Take `COc1ccc(NC(=O)N(C)C[C@@H]2Oc3ccc(NC(=O)C4CC4)cc3C(=O)N([C@H](C)CO)C[C@@H]2C)cc1`: the cytotoxicity call is “inactive”.
As to `O=C(C[C@H]1C[C@H]2c3cc(NC(=O)Nc4ccccc4F)ccc3O[C@H]2[C@H](CO)O1)NCc1ccc(Oc2ccccc2)cc1`, the cytotoxicity call is “inactive”.
Take `O=C(C[C@H]1CC[C@@H]2[C@H](COC[C@@H](O)CN2S(=O)(=O)c2ccc(Cl)cc2)O1)NCCN1CCCC1`: the cytotoxicity call is “inactive”.
On to `COc1ccc(NC(=O)N(C)C[C@H]2OCCCC[C@@H](C)Oc3ccc(NC(=O)Nc4ccc(C(F)(F)F)cc4)cc3C(=O)N([C@H](C)CO)C[C@H]2C)cc1`, for which the cytotoxicity call is “active”.
For the compound `CS(=O)(=O)NCc1cnc2n1CCN(C[C@H]1CCOC1)CC2`, the cytotoxicity call is “inactive”.
